Here are results for three molecules from PubChem BioAssay (NCI).

About 83,000 compounds went through this panel and 20% of them were active in at least one assay; those are over-represented in the sample as a whole.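 Growth was measured after 48 h exposure to one concentration of compound in 96-well plates. Values under 10 count as active.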 The source made the active and inactive calls.

The experiment relates to HL-60(TB) leukemia. Put plainly: NCI-60 one-dose screen, 48 h (100 = growth as untreated, 0 = no growth, -100 = all killed). The note with it: 10 µM unless noted.
`COc1ccccc1/C(C)=N/NC(=O)CSc1nc2ccccc2c(=O)n1Cc1ccc(S(N)(=O)=O)cc1`: the growth is 101% (inactive).

`CCCCCCCCN(CCCCCCCC)C(=N)c1ccnc2ccccc12`: the growth was -68.5% (active).

Turning to `C[C@]12O[C@H](C[C@]1(O)CO)n1c3ccccc3c3c4c(c5c6ccccc6n2c5c31)CNC4=O`, the growth is -32.7% (active).
